biological target: USP14 (UniProt P54578); assay: log2 ratio of Biotin-Ahx-Ub-VS probe labelling (fragment/DMSO); higher = less target engagement (more negative = stronger competition), active = hit call of the paper (q ≤ 0.05, log2 ratio ≤ -1); conditions: compound concentration: 200 uM; treatment time: 3 h
Experimental: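 Competitive ABPP in HEK293T cell lysate. Lysates were treated with each chloroacetamide fragment at 200 µM for 3 h, then with Biotin-Ahx-Ub-VS (0.5 µM, 1 h), NeutrAvidin-enriched and analysed by diaPASEF LC-MS/MS. Protein LFQ was median-normalised; average log2 ratio is fragment/DMSO from an unpaired t-test (n=3 treated, n=44 DMSO). Hits: q ≤ 0.05, log2 ratio ≤ -1, unique peptides ≥ 2.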

Sequence of USP14 (P54578 whole entry, the tested form may be a part): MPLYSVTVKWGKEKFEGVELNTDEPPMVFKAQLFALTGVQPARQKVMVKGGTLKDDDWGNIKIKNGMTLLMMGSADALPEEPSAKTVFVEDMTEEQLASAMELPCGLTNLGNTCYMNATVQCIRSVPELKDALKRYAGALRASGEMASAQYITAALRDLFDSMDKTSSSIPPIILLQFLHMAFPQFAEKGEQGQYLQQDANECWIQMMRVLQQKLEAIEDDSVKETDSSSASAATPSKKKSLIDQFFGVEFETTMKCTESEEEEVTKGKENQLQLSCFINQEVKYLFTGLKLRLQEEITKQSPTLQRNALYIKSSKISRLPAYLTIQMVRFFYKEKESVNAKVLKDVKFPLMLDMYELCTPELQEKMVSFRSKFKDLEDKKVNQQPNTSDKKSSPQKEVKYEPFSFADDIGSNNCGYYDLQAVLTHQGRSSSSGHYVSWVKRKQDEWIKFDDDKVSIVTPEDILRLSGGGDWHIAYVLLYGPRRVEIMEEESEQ

Question: Cc1c(C#N)c(NC(=O)CCl)n(Cc2ccco2)c1C was tested. Which “log2 ratio of Biotin-Ahx-Ub-VS probe labelling” value (shortened to “log2 ratio”) did it give?
Answer: -0.314 (inactive)

Question: For NC(=O)C1CCCCN1C(=O)CCl (stereo not given), which “log2 ratio” value is on record?
Answer: -0.15 (inactive)

Question: For Cc1ccn2cc(CNC(=O)CCl)nc2c1.Cl, which “log2 ratio” value is on record?
Answer: 0.000672 (inactive)

Question: Which “log2 ratio” value does the source give for COc1ccccc1C(C)NC(=O)CCl (stereo not given) here?
Answer: -0.458 (inactive)

Question: Cl.O=C(CCl)N1CCn2cncc2C1 was tested. Which “log2 ratio” value did it give?
Answer: -0.259 (inactive)

Question: CN(CCc1ncc(Br)cn1)C(=O)CCl.Cl was tested. Which “log2 ratio” value did it give?
Answer: -0.0202 (inactive)

Question: O=C(CCl)N1CCC(c2noc3cc(F)ccc23)CC1 was tested. Which “log2 ratio” value did it give?
Answer: -0.337 (inactive)

Question: Cc1ccc(CC(CO)CNC(=O)CCl)cc1 (stereo not given) was tested. Which “log2 ratio” value did it give?
Answer: -0.262 (inactive)

Question: For CC1CN(c2ccc(NC(=O)CCl)cc2)CC(C)O1 (stereo not given), which “log2 ratio” value is on record?
Answer: -0.0454 (inactive)

Question: Which “log2 ratio” value does the source give for O=C(CCl)N1CCN(C(=O)N2CCCCC2)CC1 here?
Answer: -1.06 (active)

Question: C[C@H]1CN(C(=O)CCl)CCN1C(=O)c1cnn(C)c1.Cl was tested. Which “log2 ratio” value did it give?
Answer: -0.0358 (inactive)

Question: Cc1cccc(NC(=O)CCl)c1C was tested. Which “log2 ratio” value did it give?
Answer: -0.488 (inactive)

Question: Which “log2 ratio” value does the source give for Cc1noc(C)c1CNC(=O)CCl here?
Answer: -0.561 (inactive)

Question: Which “log2 ratio” value does the source give for CC(O)CC1CCN(C(=O)CCl)CC1 (stereo not given) here?
Answer: -0.442 (inactive)

Question: How did the “log2 ratio” value turn out when Cc1cccc(N(CCC#N)C(=O)CCl)c1C was run?
Answer: 0.0267 (inactive)

Question: For Cl.O=C(CCl)N1CC(c2ccc(Br)cn2)C1, which “log2 ratio” value is on record?
Answer: -0.592 (inactive)

Question: How did the “log2 ratio” value turn out when O=C(CN1CCN(C(=O)CCl)CC1)Nc1cccc(F)c1 was run?
Answer: -0.0714 (inactive)

Question: Which “log2 ratio” value does the source give for O=C(CCl)N1CCCC1c1ccsc1 (stereo not given) here?
Answer: -0.248 (inactive)

Question: How did the “log2 ratio” value turn out when CC(=O)Nc1ccc(NC(=O)CCl)cc1 was run?
Answer: 0.0669 (inactive)

Question: How did the “log2 ratio” value turn out when Cc1cccc(C)c1NC(=O)CCl was run?
Answer: -0.289 (inactive)

Question: How did the “log2 ratio” value turn out when Cc1cc(CC(C)NC(=O)CCl)n[nH]1 (stereo not given) was run?
Answer: -0.00618 (inactive)

Question: With Cc1nnc(C(NC(=O)CCl)c2ccccc2)n1C (stereo not given) as the molecule, how does the “log2 ratio” value read?
Answer: 0.163 (inactive)

Question: How did the “log2 ratio” value turn out when CN1C(=O)c2ccc(NC(=O)CCl)cc2C1=O was run?
Answer: -0.292 (inactive)

Question: Which “log2 ratio” value does the source give for CNC(=O)Cn1cc(NC(=O)CCl)cn1 here?
Answer: -0.154 (inactive)

Question: For O=C(CCl)N1CCCCCC1c1ncon1 (stereo not given), which “log2 ratio” value is on record?
Answer: -0.087 (inactive)

Question: How did the “log2 ratio” value turn out when C#Cc1cccc(NC(=O)CCl)c1 was run?
Answer: -0.191 (inactive)

Question: With Cc1nc(CC2CCN(C(=O)CCl)CC2)no1 as the molecule, how does the “log2 ratio” value read?
Answer: -0.561 (inactive)

Question: For O=C(CCl)N1CCOCCC1c1ccccc1 (stereo not given), which “log2 ratio” value is on record?
Answer: -0.111 (inactive)

Question: With O=C(CCl)N1CCC(C(=O)N2CCCCCC2)CC1 as the molecule, how does the “log2 ratio” value read?
Answer: -0.204 (inactive)

Question: How did the “log2 ratio” value turn out when CN(C)S(=O)(=O)c1ccccc1CNC(=O)CCl was run?
Answer: 0.0554 (inactive)

Question: Cc1c(NC(=O)CCl)c(=O)n(-c2ccccc2)n1C was tested. Which “log2 ratio” value did it give?
Answer: -0.215 (inactive)

Question: For CC1Cc2ccccc2N1C(=O)CCl (stereo not given), which “log2 ratio” value is on record?
Answer: -0.771 (inactive)

Question: With O=C(CCl)NC1CCS(=O)(=O)c2ccccc21 (stereo not given) as the molecule, how does the “log2 ratio” value read?
Answer: -0.152 (inactive)

Question: O=C(CCl)N1CCCCC12CCOCC2 was tested. Which “log2 ratio” value did it give?
Answer: -0.559 (inactive)

Question: Which “log2 ratio” value does the source give for Cc1nc(CN2CCCN(C(=O)CCl)CC2)no1.Cl here?
Answer: 0.0942 (inactive)

Question: For O=C(CCl)NC1CCC2(CC1)OCCO2, which “log2 ratio” value is on record?
Answer: -0.308 (inactive)

Question: With Cl.Cn1c(CNC(=O)CCl)nc2cccnc21 as the molecule, how does the “log2 ratio” value read?
Answer: -0.0826 (inactive)

Question: With O=C(CCl)NCC1(c2ccccc2)CC1 as the molecule, how does the “log2 ratio” value read?
Answer: 0.0125 (inactive)

Question: For CCC1c2ccsc2CCN1C(=O)CCl (stereo not given), which “log2 ratio” value is on record?
Answer: -0.479 (inactive)

Question: How did the “log2 ratio” value turn out when O=C(CCl)NCCC1COCCO1 (stereo not given) was run?
Answer: -0.27 (inactive)
